A selection: hits, their analogues and other compounds. The true share with any hit is near 2.7%.
PP5 inh = PP5 (human) phosphatase inhibition. actives 0.18% (n = 320,000). P53041. inhibition, % at 6.7 µM. purified PP5c, OMFP substrate fluorescence. AID 1987;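 active = inhibition above the campaign's mean inhibition across all tested compounds plus 3 SD, cut at about 9.5% in these data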
PREPL inh = human PREPL enzyme inhibition; AID 2751; inhibition, % at 5.96 µM; recombinant PREPL, fluorescence polarization activity-based probe; actives 0.68% (n = 320,000); Q4J6C6; in the data active = inhibition above about 43%
PP1 inh = counter-screen for PP5 inhibitors: inhibitors of human PP1-alpha; inhibition, % at 6.7 µM; actives 0.9% (n = 320,000); P62136; purified PP1alpha, OMFP fluorescence;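 active = inhibition above the mean inhibition of all tested compounds plus 3 SD, computed separately for each screening campaign, cut at about 15% in these data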
DNA FID counter = displaces DNA intercalator in HCV helicase counter-screen; actives 0.17% (n = 290,000); inhibition, % at 7.9 µM; DNA fluorescent intercalator displacement, fluorescence; AID 1845; in the data active = inhibition above about 37%;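 also: higher means more ethidium bromide displaced from hairpin DNA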
TMEM16A inh = mouse TMEM16A channel inhibition, primary screen | Q8BHY3 | HEK293 TMEM16A/YFP iodide influx fluorescence, ionomycin | normalized B-score (activity score, 25-100; higher = stronger inhibition) at 10 µM | actives 1.2% (n = 310,000);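 active = ratio plate-corrected score three or more library SD toward inhibition, starting fluorescence score within five deviations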;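 also: score derived from kinetic fluorescence span divided by baseline fluorescence per well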
Target sequence (Q8BHY3 whole entry, looked up): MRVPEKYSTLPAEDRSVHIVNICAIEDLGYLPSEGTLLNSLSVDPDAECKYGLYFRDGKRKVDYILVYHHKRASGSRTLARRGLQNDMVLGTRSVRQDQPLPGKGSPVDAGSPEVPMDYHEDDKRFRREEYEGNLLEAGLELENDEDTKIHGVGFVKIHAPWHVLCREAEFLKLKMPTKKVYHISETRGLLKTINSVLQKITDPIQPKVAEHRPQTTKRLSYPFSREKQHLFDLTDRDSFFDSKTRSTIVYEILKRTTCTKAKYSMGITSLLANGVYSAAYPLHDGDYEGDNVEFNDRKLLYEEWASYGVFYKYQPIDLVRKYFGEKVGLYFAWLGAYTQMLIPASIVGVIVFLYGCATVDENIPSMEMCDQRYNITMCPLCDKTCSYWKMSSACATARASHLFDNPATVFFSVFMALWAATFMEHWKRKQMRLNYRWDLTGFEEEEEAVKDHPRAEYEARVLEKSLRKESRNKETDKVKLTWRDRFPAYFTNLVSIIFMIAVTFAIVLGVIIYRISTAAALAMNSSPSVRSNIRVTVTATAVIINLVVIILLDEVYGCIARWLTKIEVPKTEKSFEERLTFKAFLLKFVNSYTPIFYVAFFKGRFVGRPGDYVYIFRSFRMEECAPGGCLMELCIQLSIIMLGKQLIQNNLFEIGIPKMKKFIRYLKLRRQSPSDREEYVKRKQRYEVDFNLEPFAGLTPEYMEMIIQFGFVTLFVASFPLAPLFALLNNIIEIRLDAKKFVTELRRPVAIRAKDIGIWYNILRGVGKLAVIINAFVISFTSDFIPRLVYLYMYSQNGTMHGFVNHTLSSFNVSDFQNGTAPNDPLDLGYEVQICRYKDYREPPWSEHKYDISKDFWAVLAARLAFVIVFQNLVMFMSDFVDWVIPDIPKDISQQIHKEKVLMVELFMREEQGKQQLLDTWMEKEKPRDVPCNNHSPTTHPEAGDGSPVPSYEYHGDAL
TMEM16A act = activators or potentiators of mouse TMEM16A chloride channel; Q8BHY3; HEK293 TMEM16A/YFP-H148Q/I152L, iodide quench fluorescence; active compounds read low; B-score at 10 µM; actives 0.3% (n = 340,000); AID 623877;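 active = fluorescence-ratio B-score plate-corrected deviation score at least 3 library SD below zero, with starting fluorescence score within 5 deviations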;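 also: channel opened by trigger with iodide after compound preincubation; score built on the fluorescence ratio of max minus min over baseline; more negative score means more quench and so TMEM16A activation or potentiation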
TMEM16A reconf = reconfirmed blocker of mouse TMEM16A calcium-activated chloride channel. shares compounds with TMEM16A inh. HEK293 TMEM16A/YFP-H148Q, iodide quench fluorescence; ionomycin added to raise cell calcium. inhibition, % at 10 µM. actives 39% (n = 2,300). AID 652189;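 active = mean duplicate percent inhibition, scaled so buffer wells are 0 and the reference blocker 100, over three buffer SD above buffer mean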
TMEM16A Ca cntr = calcium mobilization counter-screen hit for TMEM16A inhibitor series; TMEM16A/YFP HEK293, Fluo4 calcium mobilization; actives 2% (n = 2,300); AID 652231; calcium response (% of ionomycin), % at 10 µM; shares compounds with TMEM16A inh;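 active = duplicate-averaged calcium signal over 20% of the ionomycin maximum, relative to buffer baseline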;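 also: each well's signal is peak minus trough fluorescence divided by its pre-addition baseline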
Parental YFP cnt = parental YFP-HEK293 iodide quench counter-screen activity; YFP ratio F(max-min)/F0 at 10 µM; shares compounds with TMEM16A inh; AID 652233; ionomycin; 2,300 tested, under 10 active;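 active = yellow fluorescent protein signal ratio exceeding the buffer control mean by over 5 SD of those controls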;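 also: ratio is mean of duplicate wells from kinetic YFP trace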
ClC-1 inh = rat ClC-1 inhibition, TMEM16A specificity screen; 2,300 tested, under 10 active; CHO ClC-1-YFP, iodide influx fluorescence quench; iodide control reads 0, buffer control 100; AID 652236; shares compounds with TMEM16A inh; ratio percent, % at 10 µM;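 active = duplicate-mean ratio percent above the mean of iodide-only control wells, which defines zero, plus 5 of their SD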;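 also: higher percent means stronger block of ClC-1 iodide influx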
Each line names hits and unclear results; the compound was inactive in the other large screens (follow-up assays come after a bar, where shown).

COc1ccccc1/C=C/C(=O)OCC(=O)Nc1nnc(-c2ccccc2)o1	none (no result: PP5 inh, PREPL inh, PP1 inh, DNA FID counter, TMEM16A inh)
O=[N+]([O-])c1c(Nc2ccccc2O)ccc2nonc12	none
CC(C)(C)c1ccc(Cn2c(=N)n(CC(O)c3ccco3)c3ccccc32)cc1 (stereo not drawn)	none
CC(NCCc1ccc(O)cc1)C(O)c1ccc(O)cc1 (stereo not drawn)	TMEM16A inh 100 | TMEM16A reconf inactive | TMEM16A Ca cntr inactive | Parental YFP cnt inactive | ClC-1 inh inactive
CC(C)n1nnc2c(=O)oc3ccccc3c21	none
CC(C)Cc1nc(N2CCN(C(=O)c3ccco3)CC2)c(C#N)c2c1CCCC2	TMEM16A inh 25 | TMEM16A reconf inactive | TMEM16A Ca cntr inactive | Parental YFP cnt inactive | ClC-1 inh inactive
CC(C)CNS(=O)(=O)c1ccc(CCC(=O)N2CCN(Cc3ccccc3)CC2)cc1	none
Cc1ccc(N2CC(C(=O)Nc3nnc(SCCN4CCOCC4)s3)CC2=O)cc1C (stereo not drawn)	none
CCOC(=O)/C(=C\c1ccccc1)C(=O)c1cc(C(C)=O)c(Nc2ccccc2)s1	none
O=C(Oc1ccc(/C=N/O)cc1)c1ccccc1	none
FC(F)(F)c1cccc(-c2nc3nc(Cl)c(Cl)nc3[nH]2)c1	TMEM16A inh 25 | TMEM16A reconf 31% | TMEM16A Ca cntr inactive | Parental YFP cnt inactive | ClC-1 inh inactive
CCC(c1nnc(SCC(=O)Nc2cc(S(C)(=O)=O)ccc2Cl)n1Cc1ccccc1)N(C)C (stereo not drawn)	none
CC(C)(C)n1cnc2cc(NCc3ccccc3O)ccc21	none
CCOc1ccc(C(=O)NCC(=O)NCCCSc2ccccc2)cc1OCC	none
CC(C)c1ccc(C2c3[nH]c4ccccc4c3C[C@H]3C(=O)N(c4ccccc4C(=O)N4CCC[C@H]4C(=O)O)C(=O)N23)cc1 (stereo partly drawn)	none
Cc1cccc(Cn2c(Sc3nc(C)cs3)nc3c2c(=O)[nH]c(=O)n3C)c1	TMEM16A inh 100 | TMEM16A reconf inactive | TMEM16A Ca cntr inactive | Parental YFP cnt inactive | ClC-1 inh inactive
COc1ccccc1-c1nnc(SCC(=O)Nc2nc(-c3ccccc3)cs2)n1C	TMEM16A inh 100 | TMEM16A reconf 18% | TMEM16A Ca cntr inactive | Parental YFP cnt inactive | ClC-1 inh inactive
CCc1nnc(NC(=O)CSc2nnc(-c3ccccc3OC)n2-c2ccccc2)s1	TMEM16A inh 25 | TMEM16A reconf inactive | TMEM16A Ca cntr inactive | Parental YFP cnt inactive | ClC-1 inh inactive
CC(=NC1CC1)c1c(-c2ccccc2)[nH]n(-c2nc3ccccc3s2)c1=O	none
Cc1ccc(S(=O)(=O)N/N=C/c2c[nH]c3ccccc23)cc1	TMEM16A inh 25 | TMEM16A reconf 28.0% | TMEM16A Ca cntr inactive | Parental YFP cnt inactive | ClC-1 inh inactive
O=C(CSc1nc2ccccc2nc1N1CCCCC1)Nc1ccc(F)cc1	none
O=[N+]([O-])c1ccc(-c2nnc(-c3ccccc3)c(N3CCOCC3)n2)cc1	none | TMEM16A reconf inactive | TMEM16A Ca cntr inactive | Parental YFP cnt inactive | ClC-1 inh inactive
CC1=CC(C)(C)N2C(=O)C3(C(C#N)=C(N)Oc4cc(O)ccc43)c3c(C)c(C)cc1c32 (stereo not drawn)	TMEM16A inh 100 | TMEM16A reconf 45% | TMEM16A Ca cntr inactive | Parental YFP cnt inactive | ClC-1 inh inactive
Cc1nc(C)c(-c2csc(Nc3ccccn3)n2)s1	TMEM16A inh 25 | TMEM16A reconf 28.5% | TMEM16A Ca cntr inactive | Parental YFP cnt inactive | ClC-1 inh inactive
O=C(N/N=C/c1cccc([N+](=O)[O-])c1)c1cccc2cc[nH]c12	none
Cc1ccc(C)c(CSc2nnc([C@@H](N)C(C)C)o2)c1	TMEM16A inh 100 | TMEM16A reconf inactive | TMEM16A Ca cntr inactive | Parental YFP cnt inactive | ClC-1 inh inactive
CCOC(=O)c1c(NC(=O)C(C)N2CCN(C(=O)c3ccco3)CC2)sc2c1CCCC2 (stereo not drawn)	TMEM16A inh 25 | TMEM16A reconf inactive | TMEM16A Ca cntr inactive | Parental YFP cnt inactive | ClC-1 inh inactive
CCn1cc(C(=O)NCc2ccccn2)c(=O)c2cc(F)c(N3CCN(C)CC3)cc21	none (no result: DNA FID counter) | TMEM16A reconf inactive | TMEM16A Ca cntr inactive | Parental YFP cnt inactive | ClC-1 inh inactive
Cc1ccccc1-n1c(=O)c2ccccc2n2nnnc12	none
Cc1ccc(NC(=O)Cn2ccc([N+](=O)[O-])n2)cc1Cl	none
O=C(CSc1nc2ccccc2c(=O)n1CC1CCCO1)NCC1CCCO1 (stereo not drawn)	TMEM16A inh 100 | TMEM16A reconf inactive | TMEM16A Ca cntr inactive | Parental YFP cnt inactive | ClC-1 inh inactive
O=c1c2c([nH]c3ccccc13)CCCCCC2	TMEM16A inh 25 | TMEM16A reconf inactive | TMEM16A Ca cntr inactive | Parental YFP cnt inactive | ClC-1 inh inactive
C=C(C(=O)c1ccccc1)C(NC(C)(C)C)c1ccccc1 (stereo not drawn)	none (no result: PP5 inh, PREPL inh, PP1 inh, DNA FID counter, TMEM16A inh)
Cc1ccc(S(=O)(=O)Cc2ccc(C(=O)OCc3ccccc3)cc2)cc1	TMEM16A inh 25 | TMEM16A reconf 44% | TMEM16A Ca cntr inactive | Parental YFP cnt inactive | ClC-1 inh inactive
NS(=O)(=O)c1ccc(NCc2ccccc2OCc2ccccc2F)cc1	none
CCn1c(SCc2nc(-c3ccc(Cl)cc3)no2)nnc1-c1ccco1	TMEM16A inh 100 | TMEM16A reconf inactive | TMEM16A Ca cntr 28% | Parental YFP cnt inactive | ClC-1 inh inactive
CSc1ccc(Cl)c(C(=O)OCC(=O)N2CCN(c3ccccc3)CC2)c1	none (no result: PP5 inh, PREPL inh, PP1 inh, DNA FID counter, TMEM16A inh)
Cc1ccc(S(=O)(=O)N2[C@@H](c3ccc(F)cc3)C(C(=O)O)=CC[C@H]2c2ccc(Cl)cc2)cc1	TMEM16A inh 25 (no result: DNA FID counter) | TMEM16A reconf inactive | TMEM16A Ca cntr inactive | Parental YFP cnt inactive | ClC-1 inh inactive
COC(=O)C(Cc1ccc(OC(=O)c2ccc(Cl)cc2)cc1)N1Cc2ccccc2C1=O (stereo not drawn)	TMEM16A inh 100 | TMEM16A reconf 24% | TMEM16A Ca cntr inactive | Parental YFP cnt inactive | ClC-1 inh inactive

Source: PubChem
